Measured values: PubChem BioAssay (NCATS)
Where “and” joins values, the source holds several entries; their conditions need not be identical. Identical values can stand only once. Inconclusive results are not listed. Calls of active or inactive are those of the source. The call rests on the fitted dose curve; in most records, active means well fitted curve in the direction sought with a large enough effect; inconclusive means small, poorly fitted or top-dose-only effect, or another doubt; inactive means no such curve, though single readings can be large; an effect the other way counts as inactive or inconclusive.

What was measured:
[1] = Identifying Small Molecule Inhibitors of Pancreatic Cancer Stem Cells (Panc1, Spheroid) (AID 1259359); conditions: Panc1 spheroid cancer stem cell viability; series mostly up to 46.1 µM;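 further: compound exposure lasted 48 h before reading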; further: potency means the concentration at half of the fitted maximal effect
In short: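 Adherent (2D) versus sphere (3D) formats; spheres generated 14 d in SCM beforehand. Compound transferred by pin tool after 4 h, 48 h incubation, CellTiter-Glo endpoint.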

[2] = Identifying Small Molecule Inhibitors of Pancreatic Cancer Stem Cells (SN12C, Spheroid) (AID 1259360); conditions: Potency: SN12C spheroid viability; series mostly up to 46.1 µM; further: potency means the concentration at half of the fitted maximal effect
In short: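 Monolayer and spheroid cultures are compared. Spheroids form over 14 days in stem cell medium on hydrogel-coated low-attachment plates, then are exposed to compound for 48 h before CellTiter-Glo luminescence.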

[3] = Identifying Small Molecule Inhibitors of Pancreatic Cancer Stem Cells (A278, Adherent) (AID 1259361); conditions: series mostly up to 46.1 µM;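 further: viability read after 48 h compound exposure; nearly all actives have a fitted effect of over 35% in size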
In short: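 After a 4 h attachment period, compounds were pinned into wells and cultures held 48 h under standard incubator conditions. Viability was then measured as CellTiter-Glo luminescence following 10 min at room temperature.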

[4] = Identifying Small Molecule Inhibitors of Pancreatic Cancer Stem Cells (Panc1, Adherent) (AID 1259362); conditions: Potency: viability; series mostly up to 46.1 µM; further: potency means the concentration at half of the fitted maximal effect
In short: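 Luminescent ATP readout (CellTiter-Glo) quantifies surviving cells after a 48 h drug incubation. Normalization uses DMSO wells as no inhibition and media-only wells as full inhibition; bortezomib served as positive control.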

[5] = P-glycoprotein substrates identified in KB-8-5-11 adenocarcinoma cell line, qHTS therapeutic library screen (AID 1346987); conditions: KB-8-5-11 (P-gp overexpressing) viability, CellTiter-Glo, 72 h; series mostly up to 44.5 µM; further: nearly all actives have a fitted effect of over 65% in size; further: potency means the concentration at half of the fitted maximal effect
In short: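 KB-8-5-11: colchicine-selected sub-line of KB-3-1 over-expressing P-gp; assay medium lacked colchicine. 72 h drug exposure at 37 degree C, CellTiter-Glo.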

[6] = NS1 protein of Zika virus - qHTS assay to identify small molecule inhibitors in human HEK 293 cells (AID 1347053); conditions: HEK293 ZIKV MR766 infection, NS1 TR-FRET, 24 h; series mostly up to 46.1 µM; further: nearly all actives have a fitted effect of over 55% in size; further: potency means the concentration at half of the fitted maximal effect
In short: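 HEK 293; 20 h pre-culture, 37 C/5% CO2; cpd 1 h pre-infection; ZIKV MR766, MOI = 0.5, 24 h, 37 C; TR-FRET NS1 readout (two anti-NS1 Abs); norm. to no-virus vs infected.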

[7] = qHTS of pediatric cancer cell lines to identify multiple opportunities for drug repurposing: Primary screen for DAOY cells (AID 1347090); conditions: DAOY medulloblastoma viability, CellTiter-Glo luminescence, 48 h; series mostly up to 46 µM; further: potency means the concentration at half of the fitted maximal effect; nearly all actives have a fitted effect of over 55% in size
In short: (§1)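 Eight- or eleven-point concentration series, 48 h treatment at 37 degrees C in growth media; readout CellTiter-Glo luminescence. Potency and efficacy were taken from the concentration-response curves.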

[8] = qHTS of pediatric cancer cell lines to identify multiple opportunities for drug repurposing: Primary screen for SJ-GBM2 cells (AID 1347091); conditions: SJ-GBM2 viability, CellTiter-Glo luminescence, 48 h; series mostly up to 46 µM; further: potency means the concentration at half of the fitted maximal effect
In short: as §1

[9] = qHTS of pediatric cancer cell lines to identify multiple opportunities for drug repurposing: Primary screen for A673 cells (AID 1347092); conditions: A673 Ewing sarcoma viability, CellTiter-Glo ATP luminescence, 48 h; series mostly up to 46 µM; further: potency means the concentration at half of the fitted maximal effect; nearly all actives have a fitted effect of over 45% in size
In short: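 Cell viability of A673 measured by CellTiter-Glo ATP luminescence after 48 hours compound exposure. Dilution series spanned 0.78 nM to 46 µM (MIPE, 11-point) or 0.59 nM to 46 µM (NPC, 8-point); bortezomib 2.3 uM positive control.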

[10] = qHTS of pediatric cancer cell lines to identify multiple opportunities for drug repurposing: Primary screen for SK-N-MC cells (AID 1347093); conditions: SK-N-MC viability, CellTiter-Glo luminescence, 48 h; series mostly up to 46 µM; further: potency means the concentration at half of the fitted maximal effect
In short: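 Metabolically active cells were quantified by ATP-dependent luminescence (CellTiter-Glo, 15 min at room temperature) following 48 h treatment. Cells had been plated at 500-1,000 per well and settled for 5 h beforehand.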

[11] = qHTS of pediatric cancer cell lines to identify multiple opportunities for drug repurposing: Primary screen for BT-37 cells (AID 1347094); conditions: BT-37 viability, CellTiter-Glo luminescence, 48 h; series mostly up to 57.3 µM; further: potency means the concentration at half of the fitted maximal effect
In short: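 Cells plated at 500-1,000/well in growth medium, compounds added after 5 h. MIPE tested at 11 points (from 0.78 nM), NPC at 8 points (from 0.59 nM). CellTiter-Glo luminescence after 48 h; concentration-response curves from primary screen.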

[12] = P-glycoprotein substrates identified in KB-3-1 adenocarcinoma cell line, qHTS therapeutic library screen (AID 1346986); conditions: KB-3-1 parental cells viability, CellTiter-Glo, 72 h; series mostly up to 44.5 µM;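 further: potency means the concentration at half of the fitted maximal effect; potency is for cytotoxicity meaning loss of cell viability; nearly all actives have a fitted effect of over 60% in size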
In short: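 KB-3-1 parental cells and P-gp-overexpressing KB-8-5-11 (colchicine omitted during assay) plated at 500 cells/well, dosed in dose-response, incubated 72 h at 37 degree C. CellTiter-Glo luminescence read; KB-8-5-11 also tested with tariquidar.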

[13] = qHTS of pediatric cancer cell lines to identify multiple opportunities for drug repurposing: Primary screen for TC32 cells (AID 1347089); conditions: TC32 Ewing sarcoma viability, CellTiter-Glo luminescence, 48 h; series mostly up to 45.8 µM; further: potency means the concentration at half of the fitted maximal effect; nearly all actives have a fitted effect of over 60% in size
In short: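 Luminescent ATP read-out (CellTiter-Glo) of metabolically active TC32 cells after 48 h exposure. Concentration-response curves came from 11-point (MIPE, 0.78 nM–46 µM) or 8-point (NPC, 0.59 nM–46 µM) primary titrations; follow-up used 11 points.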

CN(C)CC=CC(=O)Nc1cc2c(Nc3ccc(F)c(Cl)c3)ncnc2cc1O[C@H]1CCOC1
inactive: Potency [6]
active: Potency [1] 11.8 µM | Potency [2] 23500 nM | IC50 (viability decrease) [3] 23500 nM | Potency [4] 1480 nM | Potency [5] 9.35 µM | Potency [7] 5900 nM | Potency [8] 3720 nM | Potency [9] 3720 nM | Potency [10] 1660 nM | Potency [11] 21700 nM

O=C(NC1CCNCC1)c1[nH]ncc1NC(=O)c1c(Cl)cccc1Cl
inactive: Potency [5]
active: Potency [1] 1.32 µM and 1.05 µM | Potency [2] 1050 nM | Potency [12] 580 nM | Potency [6] 3720 nM | Potency [13] 2340 nM | Potency [7] 1180 nM | Potency [8] 833 nM | Potency [9] 59 nM | Potency [10] 526 nM | Potency [11] 1370 nM

COC(=O)[C@]12CCC(C)(C)C[C@@H]1[C@@H]1C(=O)C=C3[C@@]4(C)C=C(C#N)C(=O)C(C)(C)[C@@H]4CC[C@@]3(C)[C@]1(C)CC2
active: Potency [1] 1.18 µM | Potency [2] 2350 nM | IC50 (viability decrease) [3] 1050 nM | Potency [4] 2960 nM | Potency [5] 0.743 µM | Potency [6] 1320 nM | Potency [7] 590 nM | Potency [8] 235 nM | Potency [9] 372 nM | Potency [10] 372 nM | Potency [11] 685 nM

COc1cc2c(Oc3ccc(-c4cnc(Nc5ccc(F)cc5)n(C)c4=O)cc3F)ccnc2cc1OCCCN1CCOCC1
active: Potency [1] 11.8 µM | IC50 (viability decrease) [3] 3720 nM | Potency [5] 13.2 µM | Potency [13] 11700 nM | Potency [7] 18700 nM | Potency [8] 526 nM | Potency [9] 5900 nM | Potency [10] 833 nM | Potency [11] 24300 nM

CC1=C(CO)C(=O)O[C@@H]([C@@H](C)[C@H]2CC[C@H]3[C@@H]4C[C@H]5O[C@]56[C@@H](O)C=CC(=O)[C@]6(C)[C@@H]4CC[C@]23C)C1
active: Potency [1] 1.05 µM | Potency [2] 1660 nM | IC50 (viability decrease) [3] 662 nM | Potency [4] 2960 nM | Potency [6] 1480 nM | Potency [13] 2340 nM | Potency [7] 743 nM | Potency [8] 372 nM | Potency [9] 372 nM | Potency [10] 132 nM | Potency [11] 2170 nM

CN1CC[C@@H](c2c(O)cc(O)c3c(=O)cc(-c4ccccc4Cl)oc23)[C@@H](O)C1
active: Potency [1] 0.132 µM | Potency [2] 118 nM | IC50 (viability decrease) [3] 37.2 nM | Potency [4] 132 nM | Potency [5] 0.209 µM | Potency [6] 833 nM | Potency [13] 466 nM | Potency [7] 187 nM | Potency [8] 52.6 nM | Potency [9] 93.5 nM | Potency [10] 118 nM | Potency [11] 109 nM

CC(C)C[C@H](NC(=O)CNC(=O)c1cc(Cl)ccc1Cl)B(O)O
active: Potency [1] 0.0935 µM | Potency [2] 83.3 nM | IC50 (viability decrease) [3] 16.6 nM | Potency [4] 187 nM | Potency [6] 418 nM | Potency [13] 2940 nM | Potency [7] 235 nM | Potency [8] 187 nM | Potency [9] 1480 nM | Potency [10] 148 nM | Potency [11] 485 nM

O=C(Nc1cc(C(F)(F)F)cc(C(F)(F)F)c1)c1cc(Cl)ccc1O
active: Potency [1] 0.372 µM | Potency [2] 833 nM | Potency [4] 33.2 nM | Potency [5] 187 nM and 820 nM | Potency [6] 2640 nM | Potency [7] 590 nM | Potency [8] 235 nM | Potency [9] 4690 nM | Potency [10] 469 nM | Potency [11] 968 nM

CCOc1cc2ncc(C#N)c(Nc3ccc(F)c(Cl)c3)c2cc1NC(=O)C=CCN(C)C
active: Potency [1] 16.6 µM | Potency [2] 1480 nM | IC50 (viability decrease) [3] 20900 nM | Potency [4] 18700 nM | Potency [5] 10.5 µM | Potency [13] 18600 nM | Potency [7] 118 nM | Potency [8] 935 nM | Potency [9] 29.6 nM | Potency [10] 46.9 nM
inactive: Potency [6]

COCCn1c2c([n+](Cc3cnccn3)c1C)C(=O)c1ccccc1C2=O
active: Potency [2] 105 nM | IC50 (viability decrease) [3] 6.6 nM | Potency [6] 37.2 nM | Potency [8] 13.2 nM | Potency [9] 5.9 nM | Potency [10] 11.8 nM | Potency [11] 153 nM
inactive: Potency [1] | Potency [4]

O=c1[nH]nc(Sc2ncc([N+](=O)[O-])s2)n1-c1ccc2c(c1)OCCO2
active: Potency [1] 5.26 µM | IC50 (viability decrease) [3] 26400 nM | Potency [5] 18.7 µM | Potency [6] 9350 nM | Potency [7] 9350 nM | Potency [8] 9350 nM | Potency [9] 3720 nM | Potency [10] 9350 nM | Potency [11] 21700 nM
